Bioassay records deposited in PubChem BioAssay by several laboratories.
Sampled rows, rich in hits. Any-hit rate of the full collection: about 2%.
CHT allo act – CHT positive allosteric modulators, primary screen, cell-based, membrane potential dye, choline EC20; actives 0.49% (n = 310,000); B-score at 10 µM; CHT-expressing cells; hits give high values; LV-AA mutant CHT in HEK293 cells;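 active = initial fluorescence not abnormally high and integrated response B-score, plate-corrected, over 3 SD above library mean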
PGE2 EP2 inh – human EP2 receptor antagonists, primary screen, TR-FRET cAMP, C6 glioma cells; AID 1422, 2008; Prostaglandin E2 receptor EP2 subtype (Homo sapiens), P43116; inhibition, % at 25 µM; C6 glioma cells expressing human EP2; cells stimulated with saturating PGE2; actives 0.52% (n = 260,000);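 active = percent inhibition above 40 after rounding to a whole number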;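 note: rat C6 glioma host cells with rolipram phosphodiesterase inhibitor present; the protocol text gives 20 µM as final concentration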
CHT block – inhibitors of human choline transporter CHT; High affinity choline transporter 1 (Homo sapiens), Q9GZV3; CHT-expressing cells, membrane potential dye, choline response; hits give low values; B-score at 10 µM; actives 0.86% (n = 310,000);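 active = B-score over 3 SD under the library average, and starting fluorescence ratio not unusually high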;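 note: choline stimulus applied at its EC90 after an EC20 pre-addition; B-score computed on integrated fluorescence ratio after choline addition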
EP2 modulator – EP2 receptor modulators, cAMP readout, primary screen, cell-based, HTRF cAMP, PGE2 stimulation; induction, % at 25 µM; EP2-expressing cells, cAMP HTRF FRET, PGE2 co-stimulation; Prostaglandin E2 receptor EP2 subtype (Homo sapiens), P43116; actives 0.83% (n = 260,000); AID 940, 2007;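 active = compounds whose cAMP rise, as percent of the full-agonist control response, exceeds 60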;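 note: rat C6 glioma line stably carrying human EP2 under a CMV promoter; the protocol text gives 20 µM as final concentration; 100% = response of wells given 1 µM PGE2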
CHT act confirm – CHT activators, confirmation, cell-based, membrane potential dye, duplicate; activation, % at 10 µM; shares compounds with CHT allo act; CHT-expressing cells, membrane potential dye fluorescence (FDSS); % of choline EC20–EC90 response window; HEK293 expressing CHT LV-AA mutant; choline added at its EC20; actives 91% (n = 2,500);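 active = primary screen active, with duplicate mean activation above negative control mean plus 3 SD, cut at about 11% in these data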
HEK293 MP dye – membrane potential response in parental HEK293 cells, counter-screen for CHT activator project, cell-based, membrane potential dye; membrane potential dye fluorescence (FDSS); measured after EC20 choline addition; actives 62% (n = 2,500); ratio readout change at 10 µM, hits read low; shares compounds with CHT allo act;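 active = duplicate-averaged ratio beyond 3 SD from buffer wells, up or down, though filed actives are nearly all decreases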
Active calls of the source: *; i = inactive; . = not tested or not shown.

SMILES	CHT allo act	PGE2 EP2 inh	CHT block	EP2 modulator	CHT act confirm	HEK293 MP dye
Cc1cccc(N(C)S(=O)(=O)c2ccc(-c3cc(C)no3)s2)c1	i	.	i	.	39*	i
CCOc1ccc(OCC)c(NC(=O)CN2CCN(CC)CC2)c1	i	9	i	3	.	.
Cc1nnc(Nc2ccc3c(c2)ncn3C)c2ccccc12	i	7	i	-9	33*	-47*
Cc1cc(C)n2nc(C(=O)Nc3ccc4c(c3)OCO4)nc2n1	7.6*	17	i	19	30*	-35*
CCC(C)Nc1nc(N)c([N+](=O)[O-])c(Nc2cc(OC)ccc2OC)n1 (stereo unspecified)	i	4	i	36	.	.
CC(Oc1ccccc1)C(=O)N(CCC1=CCCCC1)c1c(N)n(Cc2ccccc2)c(=O)[nH]c1=O (stereo unspecified)	i	.	i	.	11*	i
O=C1c2nc3cc(-c4ccco4)[nH]n3c(=O)c2CN1Cc1ccccc1	7*	9	i	44	30*	-55*
CC(=O)CCc1ccc(OCCCCN2CCC(Cc3ccccc3)CC2)cc1	i	3	i	-9	15*	-26*
Cc1cc2cc3c(cc2nc1SCC(=O)NNC(=O)C(C)C)OCCO3	.	7	.	-2	.	.
C#Cc1ccc(CN2CCCC(C(=O)Nc3ccccc3Oc3cccnc3)C2)cc1 (stereo unspecified)	i	.	i	.	17*	i
CCn1cc(C(=O)O)c(=O)c2cc(F)c(N3CCN(CCC(=O)O)CC3)cc21	.	12	.	-6	.	.
NC(=O)c1c(N)sc2c1CCC2	.	4	.	-12	.	.
Nc1cc(-c2ccco2)nn(CC(=O)Nc2ccc(N3CCCCCC3)cc2)c1=O	.	4	.	-9	.	.
CC1CC(C)CN(C(=O)CSc2nnc3c(n2)[nH]c2ccccc23)C1 (stereo unspecified)	.	12	.	-4	.	.
Cc1ccc2[nH]c(=O)c(CN(Cc3ccccc3)Cc3nnnn3C3CCCCC3)cc2c1	.	13	.	45	.	.
Cc1ccc(C(=O)c2cc([N+](=O)[O-])ccc2N2CCN(C)CC2)cc1	12*	10	i	-12	38*	i
COCCNC(=O)/C(C#N)=C/c1c(N2CCN(C)CC2)nc2c(C)cccn2c1=O	9.7*	.	i	.	67*	-56*
O=C(CCCc1c[nH]c2ccccc12)N1CCC(n2nnc3cccnc32)CC1	.	.	.	-27	.	.
COc1ccc(-c2c[n+]3c(n2-c2ccccc2)CCCCC3)cc1	i	3	i	8	.	.
CN(C)c1cc[n+](CC(=O)Nc2ccc([N+](=O)[O-])cc2Cl)cc1	6.5*	3	i	1	5	-33*
CCC(CC)c1nnc(NC(=O)c2nc3nc(C)cc(C)n3n2)s1	7.3*	14	i	25	30*	-31*
CCCCCCn1cc(C(=O)O)c(=O)c2cc(F)c(N3CCN(C)CC3)cc21	6.9*	.	i	.	59*	-76*
CCOc1ccc(-n2c(-c3ccc(Br)cc3)c[n+]3c2CCCCC3)cc1	i	5	i	-33	.	.
O=C(c1ccc(CN2CCCCC2)o1)N1CCn2cnnc2C1	.	8	.	-15	.	.
COc1ccc(C(=O)C[n+]2ccccc2/C=N/O)cc1	i	8	i	23	19*	-25*
